Source: PubChem BioAssay
YjeE inh: YjeE (TsaE) inhibition, E. coli; Potency, µM; 71,000 compounds, 0.05% hits; purified YjeE enzyme, qHTS inhibition assay
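Fluorescence polarization of a BODIPY Texas Red–ADP probe (2 uM) bound to purified YjeE (10 uM) was read after 15 min room-temperature incubation with compounds. Loss of polarization marks inhibitors; ADP serves as titrated control.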
BRCT inh red: BRCT-phosphoprotein interaction inhibition (red fluorophore). P38398. BRCT-phosphopeptide binding, red fluorescence polarization. Potency, µM (titrated, usually from 76.9 µM), hits mostly inhibitors. 75,000 compounds, 0.03% hits. AID 892
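Fluorescence polarization: 100 nM His-tagged BRCA1 BRCT with 100 nM TAMRA-labelled phospho-BACH1 decapeptide, phosphate buffer pH 7.3 with 150 mM NaCl, DTT, 0.01% Tween 20; 12 min RT. Binding inhibition seen as FP decrease.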
TSHR ag: agonists of human thyroid stimulating hormone receptor; P16473; 73,000 compounds, 0.48% hits; AID 926; HEK293-CNG-TSHR cells (CNG channel as cAMP sensor), membrane potential dye, cAMP; Potency, µM (top dose mostly 57.1 µM), most hits filed as activators; active means well fitted activation curve with a large enough effect in the main read-out, with a control signal flat, not every such curve was filed as active; inconclusive means small, poorly fitted or top-dose-only effect, or a change in a side signal; inactive means no such curve, though single readings can be large or run the other way; reference of the percent scale not stated here;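 further: the control signal comes from parental cells without the receptor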
Target sequence (P16473 whole entry, looked up): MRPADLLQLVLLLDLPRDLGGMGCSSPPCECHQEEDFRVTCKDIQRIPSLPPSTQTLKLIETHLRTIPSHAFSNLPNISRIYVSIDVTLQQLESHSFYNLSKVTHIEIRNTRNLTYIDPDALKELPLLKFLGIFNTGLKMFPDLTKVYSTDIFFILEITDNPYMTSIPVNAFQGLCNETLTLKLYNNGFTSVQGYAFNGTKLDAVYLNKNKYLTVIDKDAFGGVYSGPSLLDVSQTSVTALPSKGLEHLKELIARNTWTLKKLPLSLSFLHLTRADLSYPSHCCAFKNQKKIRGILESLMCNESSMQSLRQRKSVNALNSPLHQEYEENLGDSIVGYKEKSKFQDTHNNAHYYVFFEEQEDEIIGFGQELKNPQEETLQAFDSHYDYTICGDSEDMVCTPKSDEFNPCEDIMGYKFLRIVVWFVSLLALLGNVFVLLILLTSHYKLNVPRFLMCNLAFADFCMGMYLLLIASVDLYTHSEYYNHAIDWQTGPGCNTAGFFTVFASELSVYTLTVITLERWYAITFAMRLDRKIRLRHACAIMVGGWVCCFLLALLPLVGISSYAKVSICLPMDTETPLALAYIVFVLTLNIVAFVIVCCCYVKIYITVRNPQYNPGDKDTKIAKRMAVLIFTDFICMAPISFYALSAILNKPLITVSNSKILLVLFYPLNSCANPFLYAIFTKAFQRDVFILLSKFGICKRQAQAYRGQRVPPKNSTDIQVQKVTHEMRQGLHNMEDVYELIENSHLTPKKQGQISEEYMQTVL
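cAMP rise detected as CNG-channel membrane depolarization by fluorescent dye (emission 590 nm), 30 min after compound, following 60 min dye loading containing 100 uM RO 20-1724 at room temperature. Cells: TSHR/CNG HEK 293, with parental CNG HEK 293 as control.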
Pol III holo inh: blocks replication by bacterial DNA polymerase III holoenzyme | reconstituted DNA polymerase III holoenzyme replication, biochemical | Potency, µM (doses to about 57.1 µM) | 71,000 compounds, 0.25% hits
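Reconstituted *E. coli* holoenzyme (0.35 nM Pol III, 1 nM beta, 154 nM SSB, 2 nM primase) was preincubated with compound for 15 min at RT. Synthesis on 1.4 nM ssM13Gori ran 35 min, then was stopped with PicoGreen/EDTA and read as dsDNA fluorescence.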
BRCT PPI green: blocks human BRCA1 BRCT binding to phosphopeptide, green readout | BRCA1 BRCT-phosphopeptide binding, green fluorescence polarization | Potency, µM (highest dose often 76.9 µM), usual class: inhibitors | 75,000 compounds, 0.05% hits
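Fluorescence polarization: His-tagged BRCT (~35 kDa BRCA1 C-terminus, 250 nM) bound to 100 nM fluorescein-labeled phosphorylated 10-aa BACH1 peptide, pH 7.3 phosphate buffer with DTT and Tween 20. Compounds incubated 12 min at room temperature; inhibition read as lowered polarization.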
HEK293 cAMP cs: parental HEK293 cAMP activation (counter-screen); parental HEK293 CNG cAMP sensor, membrane potential fluorescence; Potency, µM (highest dose often 57.1 µM), hits mostly activators; 73,000 compounds, 2.5% hits; AID 938; further: nearly all actives have a fitted effect of over 55% in size
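Counterscreen for endogenous-receptor signalling: CNG-channel HEK 293 cells report cAMP rise by membrane depolarization. After 60 min dye equilibration with 100 uM RO 20-1724, compounds incubated 30 min before bottom-read fluorescence at 590 nm.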
Hits are given with their value; 0 = inactive; ? = inconclusive; - = not tested or not shown; [ ] = another dose, or the depositor's remark. Only some compounds are listed: those with a hit (about 3.2% of all), similar ones and a draw of the others. Unless noted, the call rests on the fitted dose curve; in most records, active means well fitted curve in the direction sought with a large enough effect; inconclusive means small, poorly fitted or top-dose-only effect, or another doubt; inactive means no such curve, though single readings can be large; an effect the other way counts as inactive or inconclusive.

SMILES	YjeE inh	BRCT inh red	TSHR ag	Pol III holo inh	BRCT PPI green	HEK293 cAMP cs
COC(=O)[C@@]1(Cc2ccc(F)cc2)[C@H]2c3cc(C(=O)N(C)C)n(Cc4ccsc4Br)c3C[C@H]2CN1C(=O)c1ccccc1	0	0	?	0	0	3.98µM
COc1cc(C2CC(=O)c3cnc(NC(=O)COc4ccccc4)nc3C2)cc(OC)c1OC (configuration not stated)	0	0	-	0	0	0
c1ccc(C2=Nn3c(nnc3-c3cc(-c4ccccc4)n[nH]3)SC2)cc1	0	0	?	0	0	25.1µM
CSc1nc(N)c2ncn([C@H]3O[C@H](COP(=O)(O)OP(=O)(O)O)[C@@H](O)[C@@H]3O)c2n1	50µM	0	0	0	0	0
O=C(c1cccc(F)c1)N1CCC2(CCCN(c3ccncc3)C2)CC1	0	0	?	0	0	?
COc1cccc2c1C(=N)c1c(O)c3c(c(O)c1C2=O)C[C@](O)(C(C)=O)C[C@@H]3O[C@H]1C[C@H](N)[C@@H](O)[C@H](C)O1	0	0[15.4 µM]	0[11.4 µM]	3.16µM	0[15.4 µM]	0[11.4 µM]
COC(=O)C1(Cc2ccccc2)C=C2C(=C(c3ccccc3)C(=O)C2C)CN1 (configuration not stated)	0	0	?	0	0	32µM
CCC(C(=O)NCc1ccco1)N(C(=O)CNS(=O)(=O)c1ccc(C)cc1)c1ccccc1OC (configuration not stated)	0	0	?	0	0	16µM
CCOC(=O)CSc1nnc2n1C(C)(C)Cc1ccccc1-2	0	0	0	0	0	0
CCOC(=O)N1CCN(C(=O)c2ccccc2-c2ccccc2)CC1	0	0	0	0	0	0
CCCCOn1c(C)c(C(=O)OCC)c2c3no[n+]([O-])c3ccc21	0	0	0	0	0	0
O=c1[nH]c(Cl)nc2c1ncn2C1OC(CO)C(O)C1O (configuration not stated)	-	0	-	-	0	-
O=C(CCn1c(=S)oc2ccccc21)Nc1ccc2c(c1)OCCO2	0	0	0[11.4 µM]	0	0	0
CCOC(=O)CSc1cn2c(n1)CCC2	0	0	0	0	0	0
COc1cccc(Oc2cn[nH]c2-c2ccc(OC)cc2O)c1	0	0	?	0	0	?
CCc1nc(N2CCCCC2)c2oc3ccccc3c2n1	0	0	?	0	0	25µM
C=CCOc1ccc(/C(O)=C2\C(=O)C(=O)N(CCCOC)C2c2ccc(O)c(OC)c2)cc1 (configuration not stated)	0	0	0	0	0	0
Nc1ccccc1N=Nc1c(S(=O)(=O)O)cc2cc(S(=O)(=O)O)cc(O)c2c1O	0	0[15.4 µM]	0[11.4 µM]	2.51µM	0[15.4 µM]	0[11.4 µM]
N=c1sc2ccccc2n1CCS (tested in a mixture with another compound)	0	0[15.4 µM]	0[11.4 µM]	0[11.4 µM]	0[15.4 µM]	0[11.4 µM]
O=C(CN1CCN(c2ccccn2)CC1)NCCc1ccccc1	0	0	0	0	0	0
CN(C)CCOc1nc(-c2ccccc2)nc2c1oc1ccccc12	0	0	?	25µM	0	0
C[C@@H](C(=O)NCCF)[C@H]1C[C@]1(C)[C@H](NC(=O)OCc1ccccc1)c1ccccc1	0	0	?	0	0	16µM
N#Cc1c(SCc2ccccc2)nc(N2CCOCC2)c2c1CCCC2	0	0	0[11.4 µM]	0[11.4 µM]	0	0[11.4 µM]
CN(C(=O)COC(=O)C1CCN(S(=O)(=O)c2cccs2)CC1)C1CCS(=O)(=O)C1 (configuration not stated)	0	0	0	0	0	0
CC[C@@H]1O[C@]2(C=C[C@@H]1C)C[C@H]1C[C@H](CC=C(C)[C@@H](O[C@@H]3C[C@H](OC)[C@H](O[C@@H]4C[C@H](OC)[C@H](O)[C@H](C)O4)[C@H](C)O3)[C@@H](C)C=CC=C3CO[C@@H]4[C@@H](O)C(C)=C[C@@H](C(=O)O1)[C@]34O)O2	0	0	0	0	0	0
SMILES	YjeE inh	BRCT inh red	TSHR ag	Pol III holo inh	BRCT PPI green	HEK293 cAMP cs
COC(=O)CC1C(C)(C)C(OC(C)=O)[C@@]2(O)C=C3C4CC(=O)OC(c5ccoc5)[C@]4(C)CCC3[C@@]1(C)C2=O (some centres not stated)	-	0	-	-	0[3.08 µM]	-
COc1ccccc1CNc1nc(-c2cccc(C#N)c2)nc2ccccc12	0	0	?	0	0	?
C(=C\c1ccccc1)/CSc1nnc(-c2cnccn2)n1Cc1ccco1	0	0	?	0	0	13µM
N#Cc1c(SCC(N)=O)nc(-c2ccccc2)c2c1CCCC2	0	0	?	0	0	20µM
CCC(Sc1nnc(C)s1)C(=O)Nc1nccs1 (configuration not stated)	0	0	?	0	0	25.1µM
O=C(CSc1n[nH]c(=O)n1C1CC1)Nc1cc(Cl)ccc1Oc1ccccc1	0	0	?	0	0	12.6µM
Cc1ccc(C)n1-c1ccc(-c2nnco2)cc1	0	0	0	0	0	0
NC(=O)CSc1nc2sc3c(c2c2ncnn12)CCCC3	0	0	0	0	0	0
CCCCn1c(SCC(=O)c2cc(OC)ccc2OC)nc2cc(S(N)(=O)=O)ccc21	0	0	?	0	0	25µM
COc1ccc(NC(=O)c2cc(Cl)ccc2NC(=O)c2ccco2)c(OC)c1	0	0	?	0	0	25.1µM
Nc1ccc(O)cc1	?	0	0	0	0	0
COc1ccc(NC(=O)CSc2nnc(Cc3cccn3C)n2CCc2ccccc2)c(OC)c1	0	0	?	0	0	?
COc1ccc(/C(O)=C(\C#N)c2nc3ccccc3n2C)cc1OC	0	0	?	0	0	?
O=C(Nc1ccc(N2CCOCC2)cc1)NC1CCCCC1	-	0	0	-	0	0
COc1ccc(C(=O)c2coc3ccc(O)c(CN(C)C)c23)cc1	0	0	?	0	0	32µM
Cn1c(-c2nc(-c3ccccc3)cs2)nc2ccccc21	-	0	-	-	40µM	-
Fc1ccc(CSc2nnc(-c3cnccn3)n2Cc2ccco2)cc1	0	0	0	0	0	0
CCCCC[C@H](O)/C=C\[C@H]1[C@H](C/C=C\CCCC(=O)O)[C@@H](O)C[C@H]1O (tested in a mixture with another compound)	0	0	?	0	0	13µM
O=C(c1cc2ccccc2cc1OCC(O)CN1CCCCC1)N1CCCCC1 (configuration not stated)	0	0	?	0	0	?
COC(=O)C1=C(C)NC(C)=C(C(=O)OC)C1c1cn(-c2ccccc2)nc1-c1ccco1	0	0	1.6µM	0	0	0
CCOC(=O)Cc1csc(NC(=O)COc2ccc(N(C)S(=O)(=O)c3cccs3)cc2)n1	0	0	?	0	0	12.6µM
Cc1cc(NCc2ccco2)nc2cc(O)ccc12	0	0	0	0	0	0
O=C(NC1CCCC1)c1sc(=S)n2c1[nH]c(=O)c1ccccc12	0	0	?	0	0	?
